# Source: PubChem BioAssay (EPA / NIEHS)
# Where “and” joins values, the source holds several entries; their conditions need not be identical. Equal values may be shown once. The source holds several records for some structures; these can differ, active in one and inactive in another. Calls of active or inactive are those of the source. Rule for the calls: active = hit-call score of the fitted dose curve at least 0.9, where 1 is the maximum; inactive = score below 0.9.
# Experiment: ATG_EGR_CIS: Attagene CIS-FACTORIAL HepG2 Assay for human Early Growth Response 1 (EGR1) (AID 2282938)
# Conditions: HepG2 Attagene CIS-FACTORIAL EGR reporter mRNA; actives raise or lower the signal
# Method: ATG_CIS is a cell-based, multiplexed-readout assay that uses HepG2, a human liver cell line, with measurements taken at 24 hours after chemical dosing in a 24-well plate.ATG_EGR_CIS is one of 52 assay component(s) measured or calculated from the ATG_CIS assay. It is designed to make measurements of mRNA induction, a form of inducible reporter, as detected with fluorescence intensity signals by Reverse transcription polymerase chain reaction (RT-PCR) and Capillary electrophoresis technology.Data from the assay component ATG_EGR_CIS was analyzed into 1 assay endpoint. This assay endpoint, ATG_EGR_CIS, was analyzed with bidirectional fitting relative to DMSO as the negative control and baseline of activity. Using a type of inducible reporter, measures of mRNA for gain or loss-of-signal activity can be used to understand the reporter gene at the transcription factor-level as they relate to the gene EGR1. Furthermore, this assay endpoint can be referred to as a primary readout, because this assay has produced multiple assay endpoints where this one serves a reporter gene function. To generalize the intended target to other relatable targets, this assay endpoint is annotated to the dna binding intended target family, where the subfamily is zinc finger.
# Human liver HepG2 cells are transiently transfected with multiple reporter transcription units (MRTUs) in 6-well plates using FuGene 6 reagent (Roche; 3 ml FuGene/1 mg DNA). The MRTU constructs are regulated by a cis-regulating element (promoter). […] A major difference between the CIS and TRANS system is that in CIS activities of endogenous TFs are measured, whereas the TRANS assay evaluates changes in activities of exogenous, chimeric NR-Gal4 proteins. […] At the end of 24 hour incubation, total RNA was isolated using TriZol reagent (Invitrogen). The isolated RNA is then reverse-transcribed using oligo(dT) primer and Mo-MLV reverse transcriptase (Invitrogen) with DNAse I (Ambion) treatment for 30 min. The one-tenth of the produced cDNA was amplified by PCR using Taq DNA polymerase (Invitrogen) and two reporter sequence-specific primers. The PCR products were fluorescently labeled by primer extension with 6-arboxyfluorescein (6-FAM) 5'-labeled reporter sequence-specific primer (2 min at 95 C, 20 s at 68 C and 10 min at 72 C) and these products were digested with 5U of HpaI (New England Biolabs) for 2h at 37 C. The fragments were purified using Qiaquick PCR columns (Qiagen), analyzed on an ABI 3130xL genetic analyzer (Applied Biosystems) with peak positions identified by using a set of X-rhodamine (ROX)-labeled MapMarker1000 molecular weight standards (BioVentures). The raw capillary electrophoresis data was processed using Attagraph software (Attagene).
Compound,AC50,outcome
CN(C)C(=O)NC1(c2ccccc2)CCN(CCC[C@]2(c3ccc(Cl)c(Cl)c3)CCCN(C(=O)c3ccccc3)C2)CC1,2.75 µM (active),
O=C(N[C@@H](c1ccccc1)[C@@H]1CCCCN1)c1cccc(C(F)(F)F)c1Cl,25.7 µM (active),
O=C(O)CN(CC(=O)O)CC(=O)O,,inactive
CCOCCOCCO,,inactive
C#CC(O)C(CC)CCCC (stereo not given),,inactive
O=Cc1ccccc1C=O,,inactive
Cc1cn([C@H]2C=C[C@@H](CO)O2)c(=O)[nH]c1=O,,inactive
NCCOCCOCCN,,inactive
CCCCCCC(C=O)=Cc1ccccc1,,inactive
CCCCCCCCCCCCCCCCO,,inactive
C/C=C/c1ccc(OC)cc1,,inactive
S=c1[nH]c2ccccc2s1,,inactive
c1ccc2occc2c1,,inactive
O=C(Oc1ccccc1)c1cccc(C(=O)Oc2ccccc2)c1,,inactive
Cn1cnc2c1c(=O)[nH]c(=O)n2C,,inactive
CCCC(=O)O,,inactive
C/C=C/C=C/C(=O)O,,inactive
Cc1ccc(C(C)(C)C)c(O)c1,158 µM (active),
O=C(O)c1[nH]n(-c2ccc(S(=O)(=O)O)cc2)c(=O)c1N=Nc1ccc(S(=O)(=O)O)cc1,,inactive
Cc1ccc(-c2cc(C(F)(F)F)nn2-c2ccc(S(N)(=O)=O)cc2)cc1,,inactive

Compound,AC50,outcome
CCCCCCCCCCCCCCOS(=O)(=O)O,,inactive
CCCC[C@H]1CN(CC2CCOCC2)C(=O)OC12CCN(C1(C)CCN(C(=O)c3c(C)ncnc3C)CC1)CC2,,inactive
COc1ccc(OC(F)(F)F)cc1CN[C@H]1CCCN[C@H]1c1ccccc1,,inactive
CC1=C(C)S(=O)(=O)CCS1(=O)=O,,inactive
COc1ccc(C(=O)Nc2nc3ccccc3c(NCc3ccccc3)c2C#N)cc1,,inactive
Cc1c(C)c2c(c(C)c1O)CCC(C)(COc1ccc(CC3SC(=O)NC3=O)cc1)O2 (stereo not given),,inactive
O=C1O[C@H]([C@H](O)CO)C(O)=C1O,,inactive
CCCCC(CC)COC(=O)CCCCCCCC(=O)OCC(CC)CCCC (stereo not given),,inactive
O=NO,,inactive
O=C(O)c1cccnc1,,inactive
COC(=O)CCC(=O)OC,,inactive
CN(C)C(=O)NC1(c2ccccc2)CCN(CC[C@@]2(c3ccc(F)c(F)c3)CN(C(=O)c3ccccc3)CCO2)CC1,,inactive
CCCCC(CC)CO (stereo not given),,inactive
Cc1occc(=O)c1O,,inactive
CC(=O)CC(c1ccccc1)c1c(O)c2ccccc2oc1=O (stereo not given),,inactive
NC(=Nc1ccccc1)Nc1ccccc1,39.2 µM (active),
CC(=O)O[C@]1(C(C)=O)CC[C@H]2[C@@H]3C=C(Cl)C4=CC(=O)[C@@H]5C[C@@H]5[C@]4(C)[C@H]3CC[C@@]21C,27.9 µM (active) and 40.3 µM (active) and 100 µM (active),inactive
CN(C)CCCN(C)CCCN(C)C,,inactive
CCC(C)N(C)C(=O)c1cc2ccccc2c(-c2ccccc2Cl)n1 (stereo not given),62.5 µM (active),
